Pol eta inh: blocks human DNA polymerase eta activity | recombinant Pol eta, fluorescent DNA replication assay | actives 1.2% (n = 390,000) | Potency, µM (highest dose often 114 µM), inactives show top-dose activity change, negative = inhibition, most hits filed as inhibitors | Q9Y253; note: % is set by controls: 0 for no effect and ±100 for the full control effect
Target sequence (Q9Y253 whole entry, looked up): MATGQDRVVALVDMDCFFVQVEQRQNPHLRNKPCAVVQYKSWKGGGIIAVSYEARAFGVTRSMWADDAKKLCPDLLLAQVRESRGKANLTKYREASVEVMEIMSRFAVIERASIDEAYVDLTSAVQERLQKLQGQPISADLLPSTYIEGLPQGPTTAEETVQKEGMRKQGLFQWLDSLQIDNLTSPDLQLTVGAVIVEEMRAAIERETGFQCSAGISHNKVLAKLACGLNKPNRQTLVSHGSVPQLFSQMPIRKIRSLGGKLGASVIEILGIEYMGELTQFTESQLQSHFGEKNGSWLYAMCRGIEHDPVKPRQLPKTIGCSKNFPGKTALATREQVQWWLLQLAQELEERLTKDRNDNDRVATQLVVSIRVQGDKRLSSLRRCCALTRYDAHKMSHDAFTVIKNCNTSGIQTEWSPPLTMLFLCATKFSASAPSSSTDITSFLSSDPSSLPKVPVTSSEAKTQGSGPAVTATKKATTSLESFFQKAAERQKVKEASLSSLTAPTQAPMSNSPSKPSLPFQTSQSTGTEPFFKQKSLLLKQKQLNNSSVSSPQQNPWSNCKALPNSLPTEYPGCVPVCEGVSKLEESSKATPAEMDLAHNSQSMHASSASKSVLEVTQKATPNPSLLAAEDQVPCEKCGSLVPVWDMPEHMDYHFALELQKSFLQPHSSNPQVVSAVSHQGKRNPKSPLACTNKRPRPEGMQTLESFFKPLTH
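Pol eta (10 nM) was preincubated with compounds for 15 min at room temperature, after which fluorescent replication substrate (50 nM final) was added to start the reaction. Fluorescence was read kinetically at 0 and 10 min.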
TDP1 block: blocks human tyrosyl-DNA phosphodiesterase 1; actives 0.28% (n = 350,000); Potency, µM (top dose mostly 130 µM), for inactives: top-dose activity change, negative = inhibition, most hits filed as inhibitors; recombinant TDP1, AlphaScreen DNA substrate cleavage; Q9NUW8; note: % is set by controls: 0 for no effect and ±100 for the full control effect; nearly all actives have a fitted effect of over 40% in size
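Steps: enzyme plus compound, 15 min RT; add biotin/phosphotyrosine-FITC oligonucleotide (15 nM final), react 5 min; add donor/acceptor beads (10 ug/ml final), 10 min; read AlphaScreen. Tdp1 at 1 nM final.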
POLK inh: inhibitors of human DNA polymerase kappa; Q9UBT6; Potency, µM (top dose mostly 107 µM), for the others: top-dose activity, negative = inhibition, most hits filed as inhibitors; purified Pol kappa, fluorescent DNA synthesis assay, 10 min; actives 0.53% (n = 400,000); note: % is set by controls: 0 for no effect and ±100 for the full control effect
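Readout: fluorescence, taken kinetically at 0 and 10 min. Conditions: 10 nM Pol kappa, 15 min RT compound preincubation, 50 nM substrate final. Controls: enzyme-free buffer wells.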
Pol beta inh: inhibitors of human DNA polymerase beta. Potency, µM (doses to about 114 µM), without a hit: top-dose activity change, negative = inhibition, actives largely listed as inhibitors. P06746. Pol beta primer extension/strand displacement, fluorescence kinetic. actives 1.3% (n = 340,000); note: % is set by controls: 0 for no effect and ±100 for the full control effect
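Preincubation: enzyme (10 nM) with compound, 15 min, RT. Reaction: substrate added to 50 nM final. Reads: 0 and 10 min. Analysis: normalized, Hill fit.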
FEN1 inhibitor: human FEN1 inhibition; Potency, µM (top dose mostly 114 µM), inactives show at the top dose activity change, negative = inhibition, most hits filed as inhibitors; Recombinant FEN1 flap cleavage, fluorescence, 15 min; P39748; actives 0.35% (n = 390,000); note: % is set by controls: 0 for no effect and ±100 for the full control effect; nearly all actives have a fitted effect of over 65% in size
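Quantitative HTS format: each compound was titrated, incubated with 10 nM nuclease for 15 min at room temperature, then challenged with flap substrate at 50 nM final. Signal change over 15 min gave concentration–effect curves.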
POLI inh: blocks human DNA polymerase iota activity; Potency, µM (titrated, usually from 115 µM), for inactives: at the highest dose activity, negative = inhibition, usual class: inhibitors; actives 1% (n = 390,000); AID 588590; Q9UNA4; Pol iota fluorescent replication assay, 10 min
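Pol iota at 10 nM preincubated 15 min with compounds at room temperature; reaction started with fluorescent substrate, 50 nM final. Fluorescence read kinetically at 0 and 10 min; buffer-only wells as negative control.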
The depositor's hits bear a star; [ ] = remark or other dose. In the library only some 2.4% were active in any assay of this set; here they are far more common. Calls come from the whole dose curve; as a rule, active = well fitted curve in the direction sought with a large enough effect; inconclusive = small, poorly fitted or top-dose-only effect, or another doubt; inactive = no such curve, though single readings can be large; an effect the other way counts as inactive or inconclusive. Potency is the fitted concentration of half-maximal effect.

Cc1cccc(C)c1NS(=O)(=O)c1ccc2c(c1)[C@H]1C=CC[C@H]1[C@@H](c1ccc(Cl)cc1)N2 was read as Pol eta inh 5%, POLK inh -12%, Pol beta inh inconclusive, FEN1 inhibitor 8% and POLI inh -17%.
`Cc1c(NC(=O)Nc2cccc(C(F)(F)F)c2)sc2nc3n(c(=O)c12)CCC(C)CC3` (stereo not given) gave Pol eta inh -2%, TDP1 block -4%, POLK inh 14%, Pol beta inh 32%, FEN1 inhibitor -4% and POLI inh 14%.
`CCN(CC)c1ccc(/C=C2\C(=O)N(c3nnc(C)c(=O)[nH]3)N=C2C)cc1` gave Pol eta inh inconclusive, TDP1 block 4%, POLK inh -4%, Pol beta inh 39%, FEN1 inhibitor -10% and POLI inh 3.2µM*.
For COc1ccc(/C=N/NC(=O)c2ccc(Br)cc2)cc1Cn1cc(Cl)cn1 the results were Pol eta inh inconclusive, TDP1 block -1%, POLK inh -11%, Pol beta inh inconclusive, FEN1 inhibitor -3% and POLI inh 50µM*.
`CC(C)(C)OC(=O)NCCCC1=CC2=CC(=O)C(C)(OC(=O)CCc3ccccc3)C(=O)C2=CO1` (stereo not given) gave TDP1 block 4%.
Cc1ccc(-c2ccc(CCC(=O)O)n2C(C)C)cc1 was read as Pol eta inh -7%, TDP1 block 4%, POLK inh 3%, Pol beta inh 15%, FEN1 inhibitor 3% and POLI inh -11%.
COc1ccc(CNS(=O)(=O)c2cc(C(=O)Nc3cc(Cl)cc(Cl)c3)ccc2F)cc1 was read as Pol eta inh -19%, TDP1 block 10%, POLK inh -3%[60.1 µM], Pol beta inh -16%, FEN1 inhibitor -5% and POLI inh -2%.
For Nc1c(S(=O)(=O)O)cc(Nc2ccc(Nc3nc(Cl)nc(Nc4ccc(S(=O)(=O)O)cc4)n3)c(S(=O)(=O)O)c2)c2c1C(=O)c1ccccc1C2=O the results were Pol eta inh 0.63µM*, TDP1 block 16%[56.1 µM], POLK inh 2.7µM*, Pol beta inh 1.1µM*, FEN1 inhibitor 2µM* and POLI inh 1.6µM*.
CNc1ncncc1-c1ccccc1OC was read as TDP1 block 28µM* and POLK inh -11%[60.1 µM].
For Cc1ccc(S(=O)(=O)N2CCN(C(=O)/C=C/c3ccco3)CC2)cc1 the results were Pol eta inh 79µM*, TDP1 block 3%, POLK inh -30%, Pol beta inh 20µM*, FEN1 inhibitor 6% and POLI inh 47%.
For NC(=O)C1CCN(C2=C(NS(=O)(=O)c3ccccc3)C(=O)c3ccccc3C2=O)CC1 the results were Pol eta inh 2%, TDP1 block 8%, POLK inh -9%, Pol beta inh 9%, FEN1 inhibitor 6% and POLI inh 29%.
Screening COc1cccc(NC(=O)COC(=O)c2ccc(S(=O)(=O)NCc3ccco3)cc2)c1 returned Pol eta inh 8.9µM*, TDP1 block -9%, POLK inh inconclusive, Pol beta inh inconclusive, FEN1 inhibitor 14% and POLI inh inconclusive.
Cc1ccc2nc3c(cc(S(=O)(=O)c4ccccc4)c(=N)n3Cc3ccco3)c(=O)n2c1 was read as Pol eta inh 0%, TDP1 block 5%, POLK inh -9%, Pol beta inh 7.9µM*, FEN1 inhibitor -13% and POLI inh -9%.
Cc1c(C(=O)NNC(=O)c2ccccc2O)oc2ccc(Br)cc12 was read as Pol eta inh inconclusive, POLK inh -9%, FEN1 inhibitor 0% and POLI inh inconclusive.
C#CCOCCOCCOCCNc1nc(N2CCN(C(=O)Cn3cc(CCCN=C(N)N)nn3)CC2)nc(N2CCN(C(=O)Cn3cc(CCCN=C(N)N)nn3)CC2)n1 was read as Pol beta inh 1.6µM*.
CCOC(=O)c1sc(N2C(=O)c3oc4ccc(F)cc4c(=O)c3C2c2ccc(O)cc2)nc1C (stereo not given) was read as Pol eta inh 8%, TDP1 block 1%, POLK inh 5%, Pol beta inh 22%, FEN1 inhibitor -5% and POLI inh -7%.
Cc1ccc(/C=C2/Sc3ccccc3N(CC(=O)NCC3CCCO3)C2=O)cc1 (stereo not given) was read as Pol eta inh -16%, TDP1 block 1%, POLK inh -15%, Pol beta inh -3%, FEN1 inhibitor -13% and POLI inh -1%.
For COc1ccc(C2Nc3ccccc3C(=O)N2Cc2ccccc2)cc1COc1ccc(F)cc1 (stereo not given) the results were TDP1 block 1%.
`Cc1ccc(OCC(=O)Oc2ccc(C)c(C)c2)cc1` gave Pol eta inh 3%, TDP1 block 50µM*, POLK inh -20%, Pol beta inh 2%, FEN1 inhibitor -5% and POLI inh 79%.
CC1=C(c2ccc(C)c(C)c2)S(=O)(=O)N=C1N1CCC(C(=O)NCc2ccc(C)o2)CC1 was read as TDP1 block -3%, POLK inh -10%, Pol beta inh 11%, FEN1 inhibitor -4% and POLI inh 0%.
Screening Cc1ncc(CO)c(/C=N/NC(=O)c2ccc(Br)cc2)c1O returned TDP1 block 5% and Pol beta inh -3%.
`COc1ccc(-c2cn(Cc3ccc4c(c3)C(=O)c3ccccc3C4=O)nn2)cc1` gave Pol eta inh 5%, POLK inh -12%, Pol beta inh -22%, FEN1 inhibitor -16% and POLI inh 7%.
Cc1sc2ncn(CC(=O)NCc3ccco3)c(=O)c2c1-c1ccc(F)cc1 was read as Pol eta inh 79µM*, TDP1 block -1%, POLK inh -14%, Pol beta inh inconclusive, FEN1 inhibitor 7% and POLI inh 30%.
`CCOc1nc(N=C(N)N)nc2c(C)cccc12` gave Pol eta inh 8%, TDP1 block -2%, POLK inh 8%, Pol beta inh 111%, FEN1 inhibitor 45µM* and POLI inh -4%.
For CCOC(=O)c1c(CC(C)C)csc1NC(=O)COC(=O)c1cnc(C)cn1 the results were Pol eta inh -13%.
For O=C(NCCC1=CCCCC1)C(=O)NCc1ccccc1 the results were Pol eta inh -10%, TDP1 block 0%, POLK inh 4%, Pol beta inh 1%, FEN1 inhibitor -1% and POLI inh 16%.
For O=C(/C=C/c1ccc(Br)o1)NC(c1ccccc1)c1ccccc1 the results were Pol eta inh -22%, TDP1 block 3%, POLK inh -7%, Pol beta inh 3%, FEN1 inhibitor inconclusive and POLI inh inconclusive.
Screening COc1ccc(S(=O)(=O)N(CC(=O)NCc2ccco2)c2ccccc2OC)cc1 returned Pol eta inh inconclusive, POLK inh inconclusive, Pol beta inh inconclusive, FEN1 inhibitor -8% and POLI inh 50µM*.
For CN1/C(=C\C=N\O)C(C)(C)c2ccccc21 the results were Pol eta inh 0%, TDP1 block 9%, POLK inh 0%, Pol beta inh 8%, FEN1 inhibitor 18% and POLI inh 22%.

From PubChem
